Screening data: PubChem, several laboratories
PREPL inhibitor: human PREPL enzyme inhibition | Q4J6C6 | recombinant PREPL, fluorescence polarization activity-based probe | inhibition, % at 5.96 µM | 320,000 tested, 0.68% active | AID 2751;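 further: 0% = enzyme with DMSO and 100% = wells lacking enzyme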
ANO1 block: blocks the mouse calcium-activated chloride channel TMEM16A; HEK293 TMEM16A/YFP iodide influx fluorescence, ionomycin; 310,000 tested, 1.2% active; Q8BHY3; normalized B-score (activity score, 25-100; higher = stronger inhibition) at 10 µM;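 active means ratio plate-corrected score three or more library SD toward inhibition, starting fluorescence score within five deviations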;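 further: score derived from kinetic fluorescence span divided by baseline fluorescence per well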
Target sequence (Q8BHY3 whole entry, looked up): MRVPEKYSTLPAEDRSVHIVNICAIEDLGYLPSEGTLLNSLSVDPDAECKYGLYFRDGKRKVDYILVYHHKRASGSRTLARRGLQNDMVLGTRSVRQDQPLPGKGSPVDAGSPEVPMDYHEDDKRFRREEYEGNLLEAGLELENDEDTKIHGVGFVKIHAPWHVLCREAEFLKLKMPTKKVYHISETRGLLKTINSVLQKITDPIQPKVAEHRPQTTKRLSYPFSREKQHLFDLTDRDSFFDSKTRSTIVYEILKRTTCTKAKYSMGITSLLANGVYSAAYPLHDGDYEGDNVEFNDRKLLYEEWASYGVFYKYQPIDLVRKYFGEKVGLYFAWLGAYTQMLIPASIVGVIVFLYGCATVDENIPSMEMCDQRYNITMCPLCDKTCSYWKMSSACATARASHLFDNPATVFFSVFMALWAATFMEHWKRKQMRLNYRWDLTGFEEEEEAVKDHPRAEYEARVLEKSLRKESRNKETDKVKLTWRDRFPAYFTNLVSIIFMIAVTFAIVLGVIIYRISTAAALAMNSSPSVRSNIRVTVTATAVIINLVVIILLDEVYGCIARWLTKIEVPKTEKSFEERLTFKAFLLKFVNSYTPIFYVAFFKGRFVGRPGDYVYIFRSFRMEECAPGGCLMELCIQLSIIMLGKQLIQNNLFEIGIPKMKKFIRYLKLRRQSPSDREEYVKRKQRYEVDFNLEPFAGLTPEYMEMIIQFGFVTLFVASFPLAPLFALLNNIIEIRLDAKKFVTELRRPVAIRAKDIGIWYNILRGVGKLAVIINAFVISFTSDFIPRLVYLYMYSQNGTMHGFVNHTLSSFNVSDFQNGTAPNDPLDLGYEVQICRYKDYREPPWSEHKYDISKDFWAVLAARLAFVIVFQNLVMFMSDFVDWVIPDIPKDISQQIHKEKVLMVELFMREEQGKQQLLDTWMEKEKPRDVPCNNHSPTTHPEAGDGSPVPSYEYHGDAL
FID counter: displaces DNA intercalator in HCV helicase counter-screen. DNA fluorescent intercalator displacement, fluorescence. inhibition, % at 7.9 µM. 290,000 tested, 0.17% active; in the data active means inhibition above about 37%;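 further: 0% = vehicle and 100% = reference compound; higher means more ethidium bromide displaced from hairpin DNA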
TMEM16A act: activators or potentiators of mouse TMEM16A chloride channel | AID 623877 | 340,000 tested, 0.3% active | Q8BHY3 | HEK293 TMEM16A/YFP-H148Q/I152L, iodide quench fluorescence; stronger effect = lower value | B-score at 10 µM;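 active means fluorescence-ratio B-score plate-corrected deviation score at least 3 library SD below zero, with starting fluorescence score within 5 deviations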;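 further: channel opened by trigger with iodide after compound preincubation; score built on the fluorescence ratio of max minus min over baseline; more negative score means more quench and so TMEM16A activation or potentiation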
PP1 inh: counter-screen for PP5 inhibitors: inhibitors of human PP1-alpha. inhibition, % at 6.7 µM. 320,000 tested, 0.9% active. AID 2235. purified PP1alpha, OMFP fluorescence;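 active means inhibition above the mean inhibition of all tested compounds plus 3 SD, computed separately for each screening campaign, cut at about 15% in these data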
PP5 primary: blocks human protein phosphatase 5 activity; P53041; purified PP5c, OMFP substrate fluorescence; inhibition, % at 6.7 µM; 320,000 tested, 0.18% active; AID 1987;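 active means inhibition above the campaign's mean inhibition across all tested compounds plus 3 SD, cut at about 9.5% in these data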;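 further: 0% = DMSO only and 100% = 100 µM cantharidin control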
PREPL inh cf: confirmation of human PREPL enzyme inhibitors; shares compounds with PREPL inhibitor; recombinant PREPL, fluorescence polarization activity probe; inhibition, % at 5.96 µM; 2,000 tested, 67% active; AID 2803;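 further: 0% = protein with DMSO and 100% = wells lacking protein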
The depositor's hits bear a star; i = inactive; . = no result shown. Most compounds without a hit are left out; they make up all but 2.7% or so of the library. Unless noted, no stated cut-off is given here; in the data, active means inhibition above about 43%; inactive means the rest.

SMILES	PREPL inhibitor	ANO1 block	FID counter	TMEM16A act	PP1 inh	PP5 primary	PREPL inh cf
COc1ccc2oc(C(=O)NCc3cc(OC)c(OC)cc3OC)c(C)c2c1	22	i	-48	i	2	3	.
CCN(CC)c1ccc(-n2cc3c(=O)n(C)c(=O)n(C)c3c2)cc1	49*	i	-22	i	-4	0	48*
Cc1cc(C)cc(NC(=O)CCn2c(=O)c3cccn3c3ccccc32)c1	-12	i	-35	i	3	2	.
COc1ccc(/C=C/c2nc3ccccc3n2Cc2ccccc2OC)cc1	49*	i	-10	i	4	2	47*
Cc1ccc(S(=O)(=O)N2CCN(C(=O)c3ccc(Br)o3)CC2)c(C)c1	-11	i	-38	i	-3	0	.
O=c1oc(-c2ccccc2)nc2sc3c(c12)CCC3	40	i	5	i	6	2	.
CCn1cnc2cc(NCc3ccc(OC)cc3)ccc21	14	i	-3	i	-7	2	.
COc1cc(NCc2ccccc2)c2ncn(C(C)C)c2c1	1	.	.	i	-2	3	.
COc1cccc(CN2CCC(n3nccc3NC(=O)CCCc3ccccc3)CC2)c1	14	i	20	i	-4	3	.
Cn1c(SCC(=O)c2ccccc2)nnc1-c1ccncc1	-2	i	-3	i	-1	-1	.
Cc1ccc(C)c(-c2nn(-c3cc(N4CCN(CCO)CC4)ccc3[N+](=O)[O-])c(=O)c3ccccc23)c1	62*	i	13	i	7	3	57*
CNC(=O)c1ccc(-c2sc3nc(N4CCOCC4)c4c(c3c2N)CCCC4)o1	48*	i	-23	i	0	2	32
CC(Sc1ccccc1)C(=O)NNC(=O)c1csc(N2CCOCC2)n1 (stereo not drawn)	3	i	.	i	4	3	.
Cn1c(N/N=C/c2c[nH]c3ccccc23)nc2ccccc21	53*	i	6	i	-2	-2	65*
O=C1C(=NO)CCc2ccccc21	.	.	.	i	.	.	.
C/C(=N\Nc1nc2ccccc2s1)c1cccs1	45*	i	7	i	2	3	51*
O=C(NCc1ccncc1)C(=O)NCc1ccncc1	2	i	-4	i	3	-2	.
O=CNc1ccc2c3c(cccc13)-c1ccccc1-2	.	.	.	i	.	.	.
O=C(NCCNc1ccc2ccccc2c1)c1cccn2c(=O)c3sccc3nc12	51*	i	0	.	-2	2	41
COc1ccc(NC(=O)Nc2cccc3c2O[C@@H](CN(C)CC2CCCCC2)[C@@H](C)CN([C@H](C)CO)C3=O)cc1	57*	.	.	i	.	.	51*
Cc1ccc(/C=C2\SC(=S)N(C3CCS(=O)(=O)C3)C2=O)o1 (stereo not drawn)	13	i	-19	i	-1	2	.
COc1cc(NC(=O)C2CC(c3ccc(Cl)cc3)=NO2)cc(OC)c1OC (stereo not drawn)	44*	i	-30	i	-4	2	38
COc1ccc(CCNC(=O)C2CCN(C(=O)c3ccc([N+](=O)[O-])cc3)CC2)cc1	0	i	-14	i	-4	2	.
COc1ccc(OC)c(-c2c3cc(O)c(=O)cc-3oc3cc(O)c(O)cc23)c1	78*	i	-10	i	-103	-82	77*
Cc1cccc(C)c1OCc1cc(C(=O)NCC2CCCCC2)no1	4	i	-14	i	11	-1	.
SMILES	PREPL inhibitor	ANO1 block	FID counter	TMEM16A act	PP1 inh	PP5 primary	PREPL inh cf
O=C(COC(=O)c1ccc(C(F)(F)F)cc1)Nc1cccc(S(=O)(=O)NC2=NCCCCC2)c1	46*	.	.	i	.	.	42
COc1cc(NC(=O)c2ccc(COc3ccccc3Br)o2)cc(OC)c1OC	44*	i	-23	i	1	5	40
CC1CCC(NC(=O)c2cc(C3CC3)nn2-c2ccccc2)CC1 (stereo not drawn)	5	.	.	i	3	2	.
CNC(=O)/C(C#N)=C/c1c(N2CCN(c3ccc(OC)cc3)CC2)nc2c(C)cccn2c1=O	52*	i	-21	i	2	0	44*
CCN1C[C@@H]2[C@@H]3C(=O)N(Cc4ccccc4)C(=O)[C@@H]3[C@](C)(C1=O)N2C(=O)c1ccc(C)cc1	.	.	.	i	.	.	.
CC(C)Cn1c(N)c(C(=O)COC(=O)c2cc(-c3ccco3)nc3ccccc23)c(=O)n(C)c1=O	-21	i	-30	i	10	6	.
Cc1ccc(Nc2nc(-c3sc(C)nc3C)cs2)cc1	46*	i	-25	i	0	5	32
O=C(Nc1ccccc1C(=O)N1CCCCCC1)c1cccc([N+](=O)[O-])c1	7	i	-9	i	-3	2	.
O=C(Nc1ccccc1N1CCN(C(=O)c2ccccc2)CC1)c1ccc(Cl)cc1	14	i	-32	i	3	3	.
CCOc1ccc(C(=O)c2ccccc2C(=O)O)cc1OCC	-10	i	-16	i	-1	-1	.
Cc1ccc2nc(-c3ccccn3)c(NC3CCCC3)n2c1	64*	i	-9	i	15	4	70*
CCc1ccc(OCC(=O)Nc2ccc(N3CCN(C(=O)c4ccccc4)CC3)cc2)cc1	58*	i	-57	i	3	0	56*
